Targets with a hit are over-represented here; the source holds about 8,800 in all. About 0.5% of all pairs of compound and target were hits. A number with no mark means an inactive call.
Legend:
Experiment in all cases: log2 fold change, soluble protein after heating vs DMSO (PISA); higher = thermal stabilisation; K562 lysate, 10 uM; active = over 0.2 and 3.5 SD of the protein, either way, in both replicates (recomputed)
[1] = compound: NCC(=O)Nc1ccc(-n2nc(C(F)(F)F)cc2-c2ccc3c(ccc4ccccc43)c2)cc1
In short: (§1)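 Soluble protein was defined as the supernatant remaining after 21,000xg for 90 min, following pooling of heated aliquots and adjustment to 0.5% NP-40 at 4°C. Before that, crude K562 extract at 1 mg/mL protein in PBS pH 7.4 with 1 mM MgCl2 was treated with 10 μM compound for 30 min and heated for 3 min across 48°C-58°C. Quantification used TMTpro 16plex LC-MS/MS with channel sums equalised, and values are log-two fold changes in thermal stability relative to solvent controls from duplicates.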

vorinostat = compound: O=C(CCCCCCC(=O)Nc1ccccc1)NO [vorinostat]
In short: as §1

silmitasertib = compound: O=C(O)c1ccc2c(c1)nc(Nc1cccc(Cl)c1)c1ccncc12 [silmitasertib]
In short: as §1

[2] = compound: O=C1NC(=O)C(c2cnc3ccccn23)=C1c1cn2c3c(cc(F)cc13)CN(C(=O)N1CCCCC1)CC2
In short: as §1

entospletinib = compound: c1cn2cc(-c3ccc4cn[nH]c4c3)nc(Nc3ccc(N4CCOCC4)cc3)c2n1 [entospletinib]
In short: as §1

Chain of UniProt Q6PJG6 (Q6PJG6 whole entry, looked up): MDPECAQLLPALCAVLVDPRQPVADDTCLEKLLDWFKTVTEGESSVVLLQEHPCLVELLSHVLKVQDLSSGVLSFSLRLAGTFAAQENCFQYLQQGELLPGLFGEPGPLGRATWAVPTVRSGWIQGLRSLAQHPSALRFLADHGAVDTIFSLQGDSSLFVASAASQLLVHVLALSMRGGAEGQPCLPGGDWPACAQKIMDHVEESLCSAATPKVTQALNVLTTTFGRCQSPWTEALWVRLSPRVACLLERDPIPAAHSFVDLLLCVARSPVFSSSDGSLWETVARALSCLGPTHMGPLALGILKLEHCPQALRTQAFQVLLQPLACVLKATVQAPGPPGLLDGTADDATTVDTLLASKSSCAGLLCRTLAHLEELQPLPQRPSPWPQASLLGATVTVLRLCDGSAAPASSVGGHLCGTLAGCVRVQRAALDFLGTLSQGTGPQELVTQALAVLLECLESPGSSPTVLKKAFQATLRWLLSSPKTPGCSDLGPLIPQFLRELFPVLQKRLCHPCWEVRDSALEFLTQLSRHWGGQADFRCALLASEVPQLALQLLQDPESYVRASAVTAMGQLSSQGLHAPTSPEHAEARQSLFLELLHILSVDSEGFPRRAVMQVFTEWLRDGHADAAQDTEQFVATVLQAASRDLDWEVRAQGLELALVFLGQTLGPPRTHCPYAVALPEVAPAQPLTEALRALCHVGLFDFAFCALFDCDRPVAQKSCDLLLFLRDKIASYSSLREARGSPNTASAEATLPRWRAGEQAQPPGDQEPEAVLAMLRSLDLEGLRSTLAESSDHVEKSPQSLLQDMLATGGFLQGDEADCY
Chain of UniProt Q5VT25 (Q5VT25 whole entry, looked up): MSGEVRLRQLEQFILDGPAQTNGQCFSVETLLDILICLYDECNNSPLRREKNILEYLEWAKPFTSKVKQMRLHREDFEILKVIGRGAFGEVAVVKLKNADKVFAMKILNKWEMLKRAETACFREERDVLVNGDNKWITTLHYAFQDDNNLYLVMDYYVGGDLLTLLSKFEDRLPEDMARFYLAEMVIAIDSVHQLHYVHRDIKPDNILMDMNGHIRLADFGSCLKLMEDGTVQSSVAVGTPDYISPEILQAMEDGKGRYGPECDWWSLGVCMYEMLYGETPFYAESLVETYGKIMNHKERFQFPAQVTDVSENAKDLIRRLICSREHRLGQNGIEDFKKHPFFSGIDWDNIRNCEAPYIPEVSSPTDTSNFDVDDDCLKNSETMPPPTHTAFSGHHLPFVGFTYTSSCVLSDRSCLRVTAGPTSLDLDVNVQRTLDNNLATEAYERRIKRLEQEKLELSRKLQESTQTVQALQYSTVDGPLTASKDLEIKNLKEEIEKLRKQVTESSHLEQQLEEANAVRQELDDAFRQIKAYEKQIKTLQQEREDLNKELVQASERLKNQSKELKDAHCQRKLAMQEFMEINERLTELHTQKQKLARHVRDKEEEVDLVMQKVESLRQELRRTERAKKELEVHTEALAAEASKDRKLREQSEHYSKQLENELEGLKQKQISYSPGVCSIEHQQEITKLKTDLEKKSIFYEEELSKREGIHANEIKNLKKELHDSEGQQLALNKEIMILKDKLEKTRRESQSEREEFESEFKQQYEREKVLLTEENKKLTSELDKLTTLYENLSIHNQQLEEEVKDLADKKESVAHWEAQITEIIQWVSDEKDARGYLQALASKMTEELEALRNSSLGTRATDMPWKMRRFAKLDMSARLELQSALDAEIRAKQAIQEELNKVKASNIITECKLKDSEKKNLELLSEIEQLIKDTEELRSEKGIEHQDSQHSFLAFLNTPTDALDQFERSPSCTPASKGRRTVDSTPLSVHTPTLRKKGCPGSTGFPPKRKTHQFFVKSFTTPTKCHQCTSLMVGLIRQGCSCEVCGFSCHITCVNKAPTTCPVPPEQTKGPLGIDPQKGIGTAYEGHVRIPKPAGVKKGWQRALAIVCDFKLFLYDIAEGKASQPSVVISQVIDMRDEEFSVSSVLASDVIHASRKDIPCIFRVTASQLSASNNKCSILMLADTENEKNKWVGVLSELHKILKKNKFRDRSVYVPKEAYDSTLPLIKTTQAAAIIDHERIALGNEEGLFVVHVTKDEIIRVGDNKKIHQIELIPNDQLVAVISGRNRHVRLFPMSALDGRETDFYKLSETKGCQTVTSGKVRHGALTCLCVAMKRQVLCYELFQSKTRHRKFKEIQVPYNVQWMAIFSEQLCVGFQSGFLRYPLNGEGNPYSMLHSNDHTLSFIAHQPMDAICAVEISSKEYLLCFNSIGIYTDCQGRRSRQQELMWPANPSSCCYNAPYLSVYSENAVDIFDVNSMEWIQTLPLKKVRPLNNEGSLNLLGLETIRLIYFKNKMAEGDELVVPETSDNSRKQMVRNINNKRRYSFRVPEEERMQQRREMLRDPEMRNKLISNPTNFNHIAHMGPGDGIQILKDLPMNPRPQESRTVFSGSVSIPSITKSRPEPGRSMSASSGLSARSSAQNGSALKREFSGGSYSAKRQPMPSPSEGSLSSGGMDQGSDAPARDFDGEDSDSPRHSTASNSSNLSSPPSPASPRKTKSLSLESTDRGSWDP
Chain of UniProt Q96RR4 (Q96RR4 whole entry, looked up): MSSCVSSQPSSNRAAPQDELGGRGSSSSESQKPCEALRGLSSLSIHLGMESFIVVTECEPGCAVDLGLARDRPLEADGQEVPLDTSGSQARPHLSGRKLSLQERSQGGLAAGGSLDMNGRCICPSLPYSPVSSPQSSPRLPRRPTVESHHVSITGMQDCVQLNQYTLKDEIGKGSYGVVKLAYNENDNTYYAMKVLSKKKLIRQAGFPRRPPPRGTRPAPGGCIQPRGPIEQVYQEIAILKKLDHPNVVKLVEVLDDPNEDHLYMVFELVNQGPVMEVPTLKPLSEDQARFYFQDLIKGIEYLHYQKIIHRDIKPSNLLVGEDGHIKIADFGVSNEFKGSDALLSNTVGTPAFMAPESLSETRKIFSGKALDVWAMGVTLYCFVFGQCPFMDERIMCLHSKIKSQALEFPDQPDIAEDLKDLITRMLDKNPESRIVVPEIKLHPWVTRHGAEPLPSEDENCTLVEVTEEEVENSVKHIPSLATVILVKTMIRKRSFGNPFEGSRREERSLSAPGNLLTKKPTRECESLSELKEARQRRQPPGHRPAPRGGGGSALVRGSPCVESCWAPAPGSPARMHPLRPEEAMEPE
Chain of UniProt P04632 (P04632 whole entry, looked up): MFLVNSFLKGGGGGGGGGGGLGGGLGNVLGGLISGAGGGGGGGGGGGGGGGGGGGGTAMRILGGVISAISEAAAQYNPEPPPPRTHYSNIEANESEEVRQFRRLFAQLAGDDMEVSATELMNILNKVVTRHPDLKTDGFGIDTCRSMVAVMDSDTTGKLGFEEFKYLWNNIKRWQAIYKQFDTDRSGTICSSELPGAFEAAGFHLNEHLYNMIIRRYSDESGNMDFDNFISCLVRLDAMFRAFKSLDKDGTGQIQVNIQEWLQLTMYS
Chain of UniProt P46527 (P46527 whole entry, looked up): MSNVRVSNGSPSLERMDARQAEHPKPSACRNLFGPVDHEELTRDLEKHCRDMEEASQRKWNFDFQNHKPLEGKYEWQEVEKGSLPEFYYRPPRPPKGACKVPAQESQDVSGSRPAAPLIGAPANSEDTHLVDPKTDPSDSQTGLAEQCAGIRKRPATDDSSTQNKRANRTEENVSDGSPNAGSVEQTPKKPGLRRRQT
Chain of UniProt Q96A33 (Q96A33 whole entry, looked up): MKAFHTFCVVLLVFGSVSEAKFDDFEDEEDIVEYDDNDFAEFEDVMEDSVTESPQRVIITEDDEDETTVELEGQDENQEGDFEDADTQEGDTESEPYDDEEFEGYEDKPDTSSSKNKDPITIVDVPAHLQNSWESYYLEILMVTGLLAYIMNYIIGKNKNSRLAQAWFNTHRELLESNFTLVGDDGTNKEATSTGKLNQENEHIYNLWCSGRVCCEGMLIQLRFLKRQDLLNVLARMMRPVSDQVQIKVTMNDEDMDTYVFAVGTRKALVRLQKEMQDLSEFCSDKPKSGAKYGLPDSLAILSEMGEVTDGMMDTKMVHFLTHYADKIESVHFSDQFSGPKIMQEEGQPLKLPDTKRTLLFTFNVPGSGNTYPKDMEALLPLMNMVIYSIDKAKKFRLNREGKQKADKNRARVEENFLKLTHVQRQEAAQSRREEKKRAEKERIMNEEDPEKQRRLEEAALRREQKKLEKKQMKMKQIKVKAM
Chain of UniProt Q92879 (Q92879 whole entry, looked up): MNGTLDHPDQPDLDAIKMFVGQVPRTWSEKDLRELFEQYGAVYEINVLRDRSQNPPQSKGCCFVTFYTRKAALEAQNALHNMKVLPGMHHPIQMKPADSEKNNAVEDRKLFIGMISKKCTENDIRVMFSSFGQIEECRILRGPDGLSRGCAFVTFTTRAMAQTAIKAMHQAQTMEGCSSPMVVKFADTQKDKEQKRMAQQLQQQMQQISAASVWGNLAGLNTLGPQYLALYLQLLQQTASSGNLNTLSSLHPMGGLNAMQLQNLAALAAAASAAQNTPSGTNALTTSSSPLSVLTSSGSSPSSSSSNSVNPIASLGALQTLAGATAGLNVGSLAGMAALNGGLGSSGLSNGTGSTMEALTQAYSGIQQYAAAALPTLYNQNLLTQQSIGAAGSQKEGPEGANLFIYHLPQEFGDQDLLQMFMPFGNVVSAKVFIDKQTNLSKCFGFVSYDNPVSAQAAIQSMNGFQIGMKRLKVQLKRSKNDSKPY
Chain of UniProt P18859 (P18859 whole entry, looked up): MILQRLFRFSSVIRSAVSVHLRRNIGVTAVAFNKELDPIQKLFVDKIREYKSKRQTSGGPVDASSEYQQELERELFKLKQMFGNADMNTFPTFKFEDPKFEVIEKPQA
Chain of UniProt O15155 (O15155 whole entry, looked up): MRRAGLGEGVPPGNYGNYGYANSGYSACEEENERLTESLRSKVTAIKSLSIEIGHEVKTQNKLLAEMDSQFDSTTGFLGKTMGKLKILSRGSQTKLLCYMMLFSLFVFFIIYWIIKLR
Chain of UniProt Q9Y6H1 (Q9Y6H1 whole entry, looked up): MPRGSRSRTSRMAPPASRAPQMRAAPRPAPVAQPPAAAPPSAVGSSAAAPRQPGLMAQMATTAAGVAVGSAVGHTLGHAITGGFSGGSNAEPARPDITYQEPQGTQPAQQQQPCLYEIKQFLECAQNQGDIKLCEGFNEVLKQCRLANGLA

Q: With CCT6A (UniProt P40227) as the target, how does the log2 fold change [1] read?
A: Its log2 fold change is 0.004.

Q: And the log2 fold change (vorinostat)?
A: The log2 fold change was 0.049.

Q: And the log2 fold change (silmitasertib)?
A: The log2 fold change was -0.005.

Q: And the log2 fold change [2]?
A: The log2 fold change was 0.012.

Q: And the log2 fold change (entospletinib)?
A: The log2 fold change was 0.024.

Q: For AURKAIP1 (UniProt Q9NWT8), which log2 fold change [1] is on record?
A: The log2 fold change was 0.073.

Q: And the log2 fold change (vorinostat)?
A: The log2 fold change was 0.08.

Q: And the log2 fold change (silmitasertib)?
A: Its log2 fold change is -0.01.

Q: And the log2 fold change [2]?
A: The log2 fold change was 0.071.

Q: What about the log2 fold change (entospletinib) of the same target?
A: Its log2 fold change is -0.081.

Q: For CAD (UniProt P27708), which log2 fold change [1] is on record?
A: Its log2 fold change is 0.012.

Q: What about the log2 fold change (vorinostat) of the same target?
A: The log2 fold change was -0.067.

Q: What about the log2 fold change (silmitasertib) of the same target?
A: The log2 fold change was 0.026.

Q: What about the log2 fold change [2] of the same target?
A: The log2 fold change was 0.008.

Q: What about the log2 fold change (entospletinib) of the same target?
A: The log2 fold change was 0.

Q: CHD4 isoform 2 (UniProt Q14839) was tested. Which log2 fold change [1] did it give?
A: The log2 fold change was 0.023.

Q: What about the log2 fold change (vorinostat) of the same target?
A: Its log2 fold change is -0.284 (active).

Q: And the log2 fold change (silmitasertib)?
A: The log2 fold change was -0.006.

Q: What about the log2 fold change [2] of the same target?
A: The log2 fold change was 0.015.

Q: And the log2 fold change (entospletinib)?
A: Its log2 fold change is -0.01.

Q: How did the log2 fold change [1] turn out when CCDC85B (UniProt Q15834) was run?
A: Its log2 fold change is -0.039.

Q: And the log2 fold change (vorinostat)?
A: Its log2 fold change is 0.088.

Q: What about the log2 fold change (silmitasertib) of the same target?
A: The log2 fold change was 0.042.

Q: What about the log2 fold change [2] of the same target?
A: The log2 fold change was -0.077.

Q: And the log2 fold change (entospletinib)?
A: The log2 fold change was -0.397.

Q: With CCPG1 isoform 5 (UniProt Q9ULG6) as the target, how does the log2 fold change [1] read?
A: The log2 fold change was -0.022.

Q: What about the log2 fold change (vorinostat) of the same target?
A: The log2 fold change was 0.043.

Q: And the log2 fold change (silmitasertib)?
A: The log2 fold change was -0.012.

Q: And the log2 fold change [2]?
A: The log2 fold change was -0.025.

Q: And the log2 fold change (entospletinib)?
A: Its log2 fold change is 0.

Q: For CAPNS1 (UniProt P04632), which log2 fold change [1] is on record?
A: The log2 fold change was -0.08.

Q: What about the log2 fold change (vorinostat) of the same target?
A: Its log2 fold change is 0.07.

Q: What about the log2 fold change (silmitasertib) of the same target?
A: The log2 fold change was -0.007.

Q: And the log2 fold change [2]?
A: Its log2 fold change is -0.039.

Q: What about the log2 fold change (entospletinib) of the same target?
A: The log2 fold change was 0.033.

Q: Which results are given for CELF1 isoform 4 (UniProt Q92879)?
A: log2 fold change [1]: 0.065; log2 fold change (vorinostat): -0.347 (active); log2 fold change (silmitasertib): 0.019; log2 fold change [2]: 0.022; log2 fold change (entospletinib): 0.013

Q: Which log2 fold change [1] does the source give for ATP5PF isoform 2 (UniProt P18859) here?
A: The log2 fold change was -0.002.

Q: And the log2 fold change (vorinostat)?
A: The log2 fold change was 0.206.

Q: What about the log2 fold change (silmitasertib) of the same target?
A: Its log2 fold change is -0.116.

Q: What about the log2 fold change [2] of the same target?
A: The log2 fold change was 0.053.

Q: What about the log2 fold change (entospletinib) of the same target?
A: Its log2 fold change is -0.003.

Q: Which log2 fold change [1] does the source give for CES2 isoform 4 (UniProt O00748) here?
A: The log2 fold change was 0.049.

Q: And the log2 fold change (vorinostat)?
A: The log2 fold change was 0.307.

Q: And the log2 fold change (silmitasertib)?
A: The log2 fold change was -0.093.

Q: What about the log2 fold change [2] of the same target?
A: The log2 fold change was 0.177.

Q: What about the log2 fold change (entospletinib) of the same target?
A: The log2 fold change was -0.034.

Q: Which log2 fold change [1] does the source give for CAPN15 (UniProt O75808) here?
A: The log2 fold change was 0.028.

Q: What about the log2 fold change (vorinostat) of the same target?
A: The log2 fold change was -0.504 (active).

Q: What about the log2 fold change (silmitasertib) of the same target?
A: Its log2 fold change is -0.016.

Q: And the log2 fold change [2]?
A: Its log2 fold change is -0.081.

Q: What about the log2 fold change (entospletinib) of the same target?
A: Its log2 fold change is -0.043.

Q: Which log2 fold change [1] does the source give for BORCS5 (UniProt Q969J3) here?
A: Its log2 fold change is -0.061.

Q: What about the log2 fold change (vorinostat) of the same target?
A: Its log2 fold change is 0.136.

Q: What about the log2 fold change (silmitasertib) of the same target?
A: Its log2 fold change is 0.008.

Q: What about the log2 fold change [2] of the same target?
A: Its log2 fold change is 0.026.

Q: And the log2 fold change (entospletinib)?
A: Its log2 fold change is -0.115.

Q: What does the source list for CCDC22 (UniProt O60826)?
A: log2 fold change [1]: 0.056; log2 fold change (vorinostat): -0.222 (active); log2 fold change (silmitasertib): 0.022; log2 fold change [2]: 0.014; log2 fold change (entospletinib): -0.021

Q: With BET1 (UniProt O15155) as the target, how does the log2 fold change [1] read?
A: Its log2 fold change is 0.015.

Q: What about the log2 fold change (vorinostat) of the same target?
A: Its log2 fold change is -0.042.

Q: What about the log2 fold change (silmitasertib) of the same target?
A: Its log2 fold change is -0.008.

Q: And the log2 fold change [2]?
A: The log2 fold change was -0.01.

Q: And the log2 fold change (entospletinib)?
A: The log2 fold change was 0.035.

Q: CAMLG (UniProt P49069) was tested. Which log2 fold change [1] did it give?
A: Its log2 fold change is -0.009.

Q: And the log2 fold change (vorinostat)?
A: Its log2 fold change is -0.15.

Q: What about the log2 fold change (silmitasertib) of the same target?
A: The log2 fold change was -0.027.

Q: And the log2 fold change [2]?
A: Its log2 fold change is 0.006.

Q: And the log2 fold change (entospletinib)?
A: Its log2 fold change is 0.001.

Q: How did the log2 fold change [1] turn out when ATE1 isoform 2 (UniProt O95260) was run?
A: Its log2 fold change is -0.068.

Q: What about the log2 fold change (vorinostat) of the same target?
A: The log2 fold change was -0.444 (active).

Q: And the log2 fold change (silmitasertib)?
A: Its log2 fold change is 0.041.

Q: What about the log2 fold change [2] of the same target?
A: The log2 fold change was -0.01.

Q: And the log2 fold change (entospletinib)?
A: Its log2 fold change is -0.008.

Q: Which results are given for CACUL1 (UniProt Q86Y37)?
A: log2 fold change [1]: 0.176; log2 fold change (vorinostat): -0.543 (active); log2 fold change (silmitasertib): 0.024; log2 fold change [2]: -0.081; log2 fold change (entospletinib): -0.056

Q: CDC42BPA isoform 6 (UniProt Q5VT25) was tested. Which log2 fold change [1] did it give?
A: Its log2 fold change is -0.008.

Q: What about the log2 fold change (vorinostat) of the same target?
A: The log2 fold change was -0.224 (active).

Q: What about the log2 fold change (silmitasertib) of the same target?
A: The log2 fold change was 0.018.

Q: And the log2 fold change [2]?
A: The log2 fold change was 0.001.

Q: And the log2 fold change (entospletinib)?
A: Its log2 fold change is 0.

Q: Which results are given for CDKN1B (UniProt P46527)?
A: log2 fold change [1]: 0.062; log2 fold change (vorinostat): -0.011; log2 fold change (silmitasertib): 0.048; log2 fold change [2]: -0.067; log2 fold change (entospletinib): -0.028

Q: With CHCHD2 (UniProt Q9Y6H1) as the target, how does the log2 fold change [1] read?
A: Its log2 fold change is -0.022.

Q: And the log2 fold change (vorinostat)?
A: The log2 fold change was -0.301 (active).

Q: What about the log2 fold change (silmitasertib) of the same target?
A: The log2 fold change was 0.044.

Q: What about the log2 fold change [2] of the same target?
A: The log2 fold change was -0.017.

Q: What about the log2 fold change (entospletinib) of the same target?
A: The log2 fold change was -0.06.

Q: With BRD3 (UniProt Q15059) as the target, how does the log2 fold change [1] read?
A: Its log2 fold change is 0.052.

Q: And the log2 fold change (vorinostat)?
A: Its log2 fold change is -0.117.

Q: And the log2 fold change (silmitasertib)?
A: Its log2 fold change is -0.146.

Q: And the log2 fold change [2]?
A: Its log2 fold change is 0.021.

Q: And the log2 fold change (entospletinib)?
A: Its log2 fold change is -0.018.

Q: ATR (UniProt Q13535) was tested. Which log2 fold change [1] did it give?
A: The log2 fold change was 0.044.

Q: What about the log2 fold change (vorinostat) of the same target?
A: The log2 fold change was -0.131.

Q: And the log2 fold change (silmitasertib)?
A: Its log2 fold change is 0.509 (active).

Q: What about the log2 fold change [2] of the same target?
A: Its log2 fold change is -0.01.

Q: And the log2 fold change (entospletinib)?
A: Its log2 fold change is 0.046.

Q: Which results are given for CAMKK2 (UniProt Q96RR4)?
A: log2 fold change [1]: 0.081; log2 fold change (vorinostat): -0.325 (active); log2 fold change (silmitasertib): 0.074; log2 fold change [2]: -0.02; log2 fold change (entospletinib): 0.039

Q: How did the log2 fold change [1] turn out when BCAR1 isoform 6 (UniProt P56945) was run?
A: Its log2 fold change is 0.056.

Q: What about the log2 fold change (vorinostat) of the same target?
A: Its log2 fold change is -0.032.

Q: And the log2 fold change (silmitasertib)?
A: Its log2 fold change is 0.002.

Q: What about the log2 fold change [2] of the same target?
A: The log2 fold change was -0.004.

Q: And the log2 fold change (entospletinib)?
A: Its log2 fold change is -0.083.

Q: For BRAT1 (UniProt Q6PJG6), which log2 fold change [1] is on record?
A: Its log2 fold change is 0.015.

Q: And the log2 fold change (vorinostat)?
A: The log2 fold change was -0.32 (active).

Q: And the log2 fold change (silmitasertib)?
A: The log2 fold change was -0.002.

Q: What about the log2 fold change [2] of the same target?
A: The log2 fold change was -0.013.

Q: And the log2 fold change (entospletinib)?
A: The log2 fold change was 0.004.

Q: What does the source list for CCDC47 (UniProt Q96A33)?
A: log2 fold change [1]: 0.002; log2 fold change (vorinostat): 0.207 (active); log2 fold change (silmitasertib): 0.026; log2 fold change [2]: 0.011; log2 fold change (entospletinib): -0.007
